Here are results for twelve molecules from PubChem BioAssay (NCATS).

Assay [1] deals with DNA repair nuclease/redox regulator APEX1 (Homo sapiens) (UniProt P27695). Briefly: qHTS Validation Assay for Inhibitors of the Human Apurinic/apyrimidinic Endonuclease 1 (APE1) (AID 1705;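 further: TAMRA fluorescence gain over two minutes as APE1 cuts a quenched THF abasic duplex; series mostly up to about 57 µM; on the % scale 0 is the no-effect control and ±100 the full control effect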). In a few lines: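 Endonuclease activity of human APE1 is followed as dequenching when the enzyme incises a tetrahydrofuran abasic site in a short duplex labelled 5'-TAMRA/3'-BHQ-2 (50 nM final), after 15 min enzyme–compound preincubation at room temperature.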
Sequence of DNA repair nuclease/redox regulator APEX1 (Homo sapiens) (P27695 whole entry, looked up): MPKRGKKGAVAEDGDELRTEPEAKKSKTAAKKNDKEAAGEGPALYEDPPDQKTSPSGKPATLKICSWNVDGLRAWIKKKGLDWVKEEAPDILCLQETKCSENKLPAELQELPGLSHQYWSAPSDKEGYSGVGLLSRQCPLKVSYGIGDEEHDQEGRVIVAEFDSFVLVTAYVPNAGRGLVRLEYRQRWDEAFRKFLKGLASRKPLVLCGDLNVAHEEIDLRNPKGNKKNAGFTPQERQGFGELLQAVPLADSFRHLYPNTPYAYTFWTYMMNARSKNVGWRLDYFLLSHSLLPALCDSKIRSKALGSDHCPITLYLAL
A general note: Quantitative high-throughput screening tests each substance at several concentrations.

A short description of assay [2]: Counterscreen for APE1 Inhibitors: Fluorescent Dye Displacement Validation Assay (AID 1707).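 Further: plate controls were ThO with dsDNA and no compound for no effect and ThO without dsDNA for full effect.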 In a few lines:
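Thiazole Orange displacement from dsDNA: 250 nM ThO with 50 nM TAMRA-labelled abasic-site (tetrahydrofuran) duplex in 50 mM Tris-HCl pH7.5, 50mM NaCl, 2 mM MgCl2, 0.01% Tween-20. Loss of endpoint fluorescence (ex 480 nm, em 540 nm) flags DNA binders.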

Assay [3] is described as follows: Validation screen for inhibitors of Lassa infection (AID 463096; calls by dose curve; further: on the % scale 0 is the no-effect control and ±100 the full control effect).
The nature of assay [4]: Validation screen for small molecules that induce DNA re-replication in MCF 10A normal breast cells (AID 463097). Further: 0% is about no effect; nearly all actives have a fitted effect of over 60% in size. The method, boiled down:
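DNA re-replication was detected as a rise in nuclei with elevated Hoechst fluorescence after a 48 hr compound exposure of MCF 10A cells at 37 C.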

Assay [5] addresses M-phase phosphoprotein 8 (Homo sapiens) (UniProt Q99549). Briefly: qHTS Validation Assay for Inhibitors for MPP8 Chromodomain Interactions with Methylated Histone Tails (AID 488949). Further: nearly all actives have a fitted effect of over 55% in size. Further: potency means the concentration at half of the fitted maximal effect. The method, boiled down: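 Disruption of the preformed MPP8–trimethyl-H3K9 peptide complex (both 50 nM, 30 min, RT) is measured after 30 min compound exposure, using AlphaScreen proximity beads; aurintricarboxylic acid titration serves as plate control.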

Assay [6] addresses Transient receptor potential cation channel subfamily V member 1 (Homo sapiens) (UniProt Q8NER1). The assay is described as follows: HTS Assay for Compounds that Act as Enhancers of the Vanilloid Receptor 1 (AID 488979). Further: 0% is about no effect. In a few lines: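 TRPV1-expressing cells loaded with Fluo-8 calcium dye; compounds added and calcium influx read kinetically for 3 min (agonist phase), then capsaicin at EC20 added and read 2 min more for enhancement. Fluorescence ex 480/em 520 nm.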

Assay [7] deals with Thyrotropin receptor (Homo sapiens) (UniProt P16473). The assay is described as follows: qHTS Assay for Antagonists of the Thyroid Stimulating Hormone Receptor (AID 488980). Further: series mostly up to about 58 µM; 0% is about no effect. The method, boiled down:
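Cells expressing human TSHR (HEK293) are dispensed in HBSS/HEPES containing 70 uM RO 20-1724, compound is added, then TSH at EC80 (4 nM final). Antibody in lysis buffer follows, 30 minutes at room temperature before HTRF detection.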

For assay [8], the target named is Thyrotropin-releasing hormone receptor (Homo sapiens) (UniProt P34981). Briefly: qHTS for Small Molecule Agonists and Allosteric Enhancers of Human TRH Receptor: Validation Screen for Agonists (AID 493127;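 active means calcium activation more than 3 SD above the typical response in the agonist read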;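 further: intracellular calcium rise by fluo-8 fluorescence before TRH EC20 addition; 0% is about no effect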). The conditions noted are these: TRH receptor agonist cell assay; at 2 µM; hits give high values. The method, boiled down:
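Cells 2000/well, 10% FCS, 18 h 33.5C/5% CO2 → fluo-8 Ca dye, RT 30 min–1.5 h → FDSS baseline 10 × 1 s → compound added → 230 cycles (1 s/cycle) agonist mode. TRH controls.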

Assay [9] in a line: Validation screen for small molecules that induce DNA re-replication in SW480 colon adenocarcinoma cells (AID 504364). Further: 0% is about no effect. The method, boiled down: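 250 cells/well; compound pinned in; 48 hr, 37 C, 5% CO2; Hoechst added, 40 min; nuclear fluorescence imaged, 405 ex / 500-530 em; re-replication scored as increase in high-intensity nuclei.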

A number with no mark means an inactive call. Records with an inconclusive call do not appear. Calls of active or inactive are those of the source. Unless noted, the call rests on the fitted dose curve; in most records, active means well fitted curve in the direction sought with a large enough effect; inconclusive means small, poorly fitted or top-dose-only effect, or another doubt; inactive means no such curve, though single readings can be large; an effect the other way counts as inactive or inconclusive.

Sequence of Thyrotropin-releasing hormone receptor (Homo sapiens) (P34981 whole entry, looked up): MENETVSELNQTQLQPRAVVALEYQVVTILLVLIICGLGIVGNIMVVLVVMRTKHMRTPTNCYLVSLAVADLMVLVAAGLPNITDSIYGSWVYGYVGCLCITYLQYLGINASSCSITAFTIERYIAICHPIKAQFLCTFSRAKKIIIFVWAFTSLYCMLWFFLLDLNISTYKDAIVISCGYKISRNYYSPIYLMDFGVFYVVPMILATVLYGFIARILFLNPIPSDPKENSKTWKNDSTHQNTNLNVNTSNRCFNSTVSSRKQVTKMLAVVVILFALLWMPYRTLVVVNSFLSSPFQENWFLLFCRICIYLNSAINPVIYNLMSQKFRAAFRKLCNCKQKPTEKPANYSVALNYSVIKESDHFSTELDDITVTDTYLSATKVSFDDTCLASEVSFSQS
Sequence of Transient receptor potential cation channel subfamily V member 1 (Homo sapiens) (Q8NER1 whole entry, looked up): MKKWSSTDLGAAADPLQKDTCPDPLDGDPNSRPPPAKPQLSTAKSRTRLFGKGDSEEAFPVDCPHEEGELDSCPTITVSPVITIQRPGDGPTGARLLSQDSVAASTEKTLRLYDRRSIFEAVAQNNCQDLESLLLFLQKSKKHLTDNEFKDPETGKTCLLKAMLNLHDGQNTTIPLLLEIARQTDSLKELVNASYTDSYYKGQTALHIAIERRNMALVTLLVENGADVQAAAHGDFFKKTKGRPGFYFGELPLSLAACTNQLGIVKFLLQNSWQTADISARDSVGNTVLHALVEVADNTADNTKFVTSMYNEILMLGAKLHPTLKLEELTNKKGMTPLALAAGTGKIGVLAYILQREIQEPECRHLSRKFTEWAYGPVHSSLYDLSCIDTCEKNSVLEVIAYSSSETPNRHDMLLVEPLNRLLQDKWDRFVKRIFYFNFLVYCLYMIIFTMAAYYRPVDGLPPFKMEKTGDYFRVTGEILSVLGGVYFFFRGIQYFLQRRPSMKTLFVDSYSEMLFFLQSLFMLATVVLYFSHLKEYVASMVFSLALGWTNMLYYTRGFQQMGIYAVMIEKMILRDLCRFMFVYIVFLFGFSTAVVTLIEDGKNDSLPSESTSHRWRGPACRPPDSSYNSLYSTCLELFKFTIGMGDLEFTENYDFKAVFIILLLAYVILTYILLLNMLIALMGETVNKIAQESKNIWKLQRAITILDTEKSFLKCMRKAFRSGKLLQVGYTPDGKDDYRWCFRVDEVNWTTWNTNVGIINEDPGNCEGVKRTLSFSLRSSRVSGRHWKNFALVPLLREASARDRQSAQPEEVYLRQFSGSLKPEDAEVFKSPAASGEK
Sequence of M-phase phosphoprotein 8 (Homo sapiens) (Q99549 whole entry, looked up): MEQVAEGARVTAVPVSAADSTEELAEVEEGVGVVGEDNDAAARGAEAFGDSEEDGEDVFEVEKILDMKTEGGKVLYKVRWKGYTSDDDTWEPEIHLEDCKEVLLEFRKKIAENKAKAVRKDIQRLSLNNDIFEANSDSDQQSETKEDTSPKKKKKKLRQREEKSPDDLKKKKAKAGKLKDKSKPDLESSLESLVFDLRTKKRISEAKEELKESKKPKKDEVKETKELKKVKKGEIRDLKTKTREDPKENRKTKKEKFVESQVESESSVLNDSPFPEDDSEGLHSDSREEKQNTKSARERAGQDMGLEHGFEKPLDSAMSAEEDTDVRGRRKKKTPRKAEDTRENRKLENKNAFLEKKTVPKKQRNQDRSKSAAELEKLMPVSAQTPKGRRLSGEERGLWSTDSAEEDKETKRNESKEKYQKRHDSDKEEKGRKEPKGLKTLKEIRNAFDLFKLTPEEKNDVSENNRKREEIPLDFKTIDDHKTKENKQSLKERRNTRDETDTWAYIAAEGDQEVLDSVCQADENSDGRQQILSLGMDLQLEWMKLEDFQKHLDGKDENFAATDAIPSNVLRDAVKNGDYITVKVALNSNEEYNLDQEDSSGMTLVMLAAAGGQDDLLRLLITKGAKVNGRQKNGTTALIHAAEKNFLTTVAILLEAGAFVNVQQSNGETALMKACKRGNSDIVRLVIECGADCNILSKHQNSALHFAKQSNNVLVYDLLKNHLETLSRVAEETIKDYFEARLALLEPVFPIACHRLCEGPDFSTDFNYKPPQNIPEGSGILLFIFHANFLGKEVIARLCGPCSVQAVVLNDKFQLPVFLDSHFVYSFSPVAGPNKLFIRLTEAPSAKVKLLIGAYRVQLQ
Sequence of Thyrotropin receptor (Homo sapiens) (P16473 whole entry, looked up): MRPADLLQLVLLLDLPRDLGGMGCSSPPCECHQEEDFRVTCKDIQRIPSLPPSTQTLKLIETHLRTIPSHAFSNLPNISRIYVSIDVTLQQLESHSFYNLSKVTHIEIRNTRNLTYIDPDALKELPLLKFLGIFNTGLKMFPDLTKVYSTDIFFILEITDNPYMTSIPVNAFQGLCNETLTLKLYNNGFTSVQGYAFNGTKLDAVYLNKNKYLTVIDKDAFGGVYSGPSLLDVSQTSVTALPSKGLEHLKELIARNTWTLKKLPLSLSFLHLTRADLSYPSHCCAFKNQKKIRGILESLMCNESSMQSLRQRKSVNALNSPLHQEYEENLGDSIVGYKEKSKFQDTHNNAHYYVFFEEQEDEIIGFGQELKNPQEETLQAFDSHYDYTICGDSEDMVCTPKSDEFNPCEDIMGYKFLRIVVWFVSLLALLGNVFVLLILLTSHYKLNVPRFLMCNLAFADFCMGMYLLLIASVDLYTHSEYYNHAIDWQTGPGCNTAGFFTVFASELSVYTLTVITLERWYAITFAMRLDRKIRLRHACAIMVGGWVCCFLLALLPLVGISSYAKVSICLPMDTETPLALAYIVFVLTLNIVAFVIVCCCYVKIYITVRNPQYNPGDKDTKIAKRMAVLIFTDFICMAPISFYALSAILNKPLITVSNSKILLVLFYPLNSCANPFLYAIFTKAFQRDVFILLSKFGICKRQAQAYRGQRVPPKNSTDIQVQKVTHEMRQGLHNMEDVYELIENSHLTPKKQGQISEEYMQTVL

As to `CN1CCC23CCCC[C@H]2C1Cc1ccc(O)cc13` (stereo not given in full), the Potency result in assay [1], in assay [3], in assay [4] and in assay [5] was “inactive” in each case. The result in [2], in assay [6], in [7] and in [9] was inactive. In addition, the activation in assay [8] is 0.625%.

Take `COc1cc(C=C(C#N)C#N)cc(O)c1O`: the Potency entry in assay [1] and in assay [3] was “inactive” throughout. Moreover, the molecule was called inactive in assay [2], in [6], in assay [7] and in [9]. Moreover, the Potency in assay [5] was 39.8 µM (active). For the same molecule, the activation in assay [8] was 2.88%.

In the case of `CCCN1CCC[C@@H]2Cc3n[nH]cc3C[C@H]21`, the Potency entry in assay [1], in assay [3], in [4] and in assay [5] was “inactive” throughout. Besides, the outcome in assay [2], in [6], in [7] and in [9] was inactive. In [8], the activation was 1.12%.

For `CCNC(=O)[C@H]1O[C@@H](n2cnc3c(N)ncnc32)[C@H](O)[C@H]1O`, the Potency result in assay [1], in assay [3], in assay [4] and in assay [5] was “inactive” throughout. In addition, the call in assay [2], in [6], in assay [7] and in assay [9] was inactive. The activation in assay [8] was 0%.

`CCCC[N+]1(C)C2CC(OC(=O)C(CO)c3ccccc3)CC1C1OC12` (stereo not given): the Potency result in [1], in assay [3], in assay [4] and in assay [5] was “inactive” each time. The molecule was called inactive in assay [2], in assay [6], in [7] and in assay [9]. The activation in assay [8] was -0.438%.

For the molecule `COc1ccc2c3c1O[C@H]1C(=O)CC[C@@]4(O)C(C2)N(CC2CC2)CCC314` (stereo not given in full), the Potency entry in [1], in [3], in assay [4] and in assay [5] was “inactive” each time. In addition, the molecule was classed as inactive in [2], in assay [6], in assay [7] and in assay [9]. Moreover, in assay [8], the activation was 2.19%.

In the case of `CCC(CO)NC(=O)[C@@H]1C=C2c3cccc4[nH]cc(c34)C[C@H]2N(C)C1` (stereo not given in full), the outcome in assay [2], in assay [6], in assay [7] and in assay [9] was inactive. In addition, the Potency result in [3], in assay [4] and in [5] was “inactive” in each case. The activation in [8] was -2.81%.

On to `CCN(CC)C(=O)N[C@@H]1C[C@@H]2c3cccc4[nH]cc(c34)C[C@H]2N(C)C1`, for which the Potency entry in assay [1], in [3] and in assay [4] was “inactive” throughout. Further, the molecule was called inactive in assay [2], in assay [6], in assay [7] and in assay [9]. The activation in assay [8] was -2.62%.

As for `C[C@]12CC[C@H]3[C@@H](CCC4C[C@H](O)CC[C@@]43C)[C@@H]1CC[C@@H]2O` (stereo not given in full), the Potency result in assay [1], in assay [3], in [4] and in assay [5] was “inactive” each time. The molecule was called inactive in assay [2], in assay [6], in [7] and in assay [9]. Moreover, the activation in assay [8] is 1.31%.

As to `COc1ccc2c(c1O)-c1cccc3c1C(C2)N(C)CC3` (stereo not given), the Potency result in assay [1], in assay [3] and in assay [4] was “inactive” throughout. The molecule was classed as inactive in assay [2], in [6], in assay [7] and in assay [9]. Besides, the Potency in assay [5] is 44.7 µM (active). Further, the activation in assay [8] was 1.19%.

Turning to `COc1cc(C[C@@H](C)N)c(OC)cc1I`, the Potency entry in assay [1], in assay [3], in assay [4] and in assay [5] was “inactive” each time. In addition, the molecule was classed as inactive in assay [2], in [6], in assay [7] and in [9]. Further, the activation in [8] was 0.562%.

Take `NC(Cn1ccc(=O)[nH]c1=O)C(=O)O` (stereo not given): the Potency result in assay [1], in assay [3], in [4] and in [5] was “inactive” throughout. Further, the call in assay [2], in assay [6], in [7] and in assay [9] was inactive. For the same molecule, in [8], the activation is 0.375%.
